In the library only some 19% were active in any assay of this set; here they are far more common.
HT1080NT lethal = kills 2HG-producing HT-1080-NT fibrosarcoma cells. Potency, µM (doses to about 46.1 µM), inactives show top-dose activity, negative = less viability, most hits filed as cytotoxic. AID 686970. HT-1080-NT fibrosarcoma viability, CellTiter-Glo ATP luminescence, 48 h. hit rate 1.6% among 360,000;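 also: NT is the 2HG producing partner of a matched IDH1 knockdown line; potency is read from the fitted curve at half-maximal effect; 0% = DMSO-treated cells and -100% = media-only wells without cells; nearly all actives have a fitted effect of over 55% in size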
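HT-1080-NT; 750 cells/well; 5% FBS RPMI; 48 h compound, 37 degrees C; CellTiter-Glo luminescence; curve fitting and curve-class assignment.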
HT1080 IDH1KD tx = HT-1080 IDH1 knockdown cell toxicity (counter line) | HT-1080 IDH1 knockdown viability, ATP luminescence, 48 h | Potency, µM (doses to about 46.1 µM), for inactives: at the highest dose activity, negative = toxicity, most hits filed as cytotoxic | hit rate 2% among 360,000 | AID 686971;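 also: potency is read from the fitted curve at half-maximal effect; 0% = DMSO wells and -100% = cell-free medium wells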
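CellTiter-Glo luminescence after 48 h compound exposure at 37 degrees C of IDH1-knockdown HT-1080 cells in 5% FBS RPMI. %Activity scaled between DMSO wells and cell-free media wells, with curves fitted and assigned curve classes.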
IL1B secr inh = blocks inflammasome-driven IL-1 beta release; THP-1 LPS/ATP IL-1B secretion, AlphaLISA, 16 h; hits give low values; activity change, % at 57.5 µM; hit rate 4.7% among 360,000; AID 743279; in the data active = activity change below about -50%; inconclusive = mostly about -30% to -49%
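THP-1 cells pretreated 1 hr with compounds (up to 57.5 uM final), then stimulated with LPS (250 ng/mL final) plus ATP (1.25 mM final); secreted IL-1B measured by AlphaLISA after 16 hr, decreased signal indicating inhibition.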
DT40 TDP1 CPT = DT40-hTDP1 cell growth loss with CPT; chicken DT40 Tdp1-/-;hTDP1 cells + 20 nM CPT, ATP luminescence, 48 h; Potency, µM (highest dose often 46.2 µM), for inactives: top-dose activity change, negative = growth inhibition, most hits filed as inhibitors; hit rate 12% among 420,000; AID 686979; also: potency is read from the fitted curve at half-maximal effect; nearly all actives have a fitted effect of over 55% in size
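Cell growth measured by CellTiter-Glo luminescence after a minimum 48 h, 37 C compound exposure with 20 nM CPT in Tdp1-knockout DT40 cells stably expressing hTDP1, seeded 400/well; qHTS titration format.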
ELG1 DNA repair = inhibitors of ELG1-dependent DNA repair in HEK293T cells | HEK293T ELG1-luciferase reporter, luminescence, 16 h; DNA damage induced by 5-fluorouridine | Potency, µM (titrated, usually from 46.1 µM), for the others: at the highest dose activity change, negative = inhibition, actives largely listed as inhibitors | hit rate 2.3% among 330,000; also: potency is read from the fitted curve at half-maximal effect; nearly all actives have a fitted effect of over 55% in size
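Quantitative HTS, concentration-response format. 2,000 cells/well co-treated with 5-fluorouridine and compound, 16 hr in 5% CO2 at 37 °C; ONE-Glo luminescence read after 30 min.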
TDP1 cell noCPT = qHTS for Inhibitors of human tyrosyl-DNA phosphodiesterase 1 (TDP1): qHTS in cells in absence of CPT; Potency, µM (series often up to 46.2 µM), without a hit: top-dose activity change, negative = growth inhibition, most hits filed as inhibitors; hit rate 15% among 420,000; DT40 Tdp1-/- hTDP1 cells, no CPT, ATP luminescence, 48 h; also: potency is read from the fitted curve at half-maximal effect; nearly all actives have a fitted effect of over 55% in size
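Compound effects on proliferation are scored in DT40 Tdp1-/-;hTDP1 cells in the absence of CPT. ATP levels (CellTiter-Glo luminescence) are recorded after a ≥48 hr, 37 °C incubation.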
Starred values were filed as active, the others as inactive; ? = inconclusive; · = no result shown; [ ] = dose if it differs, or a comment. Unless noted, calls follow the shape of the dose curve; as a rule, active = well fitted curve in the direction sought with a large enough effect; inconclusive = small, poorly fitted or top-dose-only effect, or another doubt; inactive = no such curve, though single readings can be large; an effect the other way counts as inactive or inconclusive. Unless noted, % is scaled to controls: 0 for no effect and ±100 for the full control effect.

SMILES | HT1080NT lethal | HT1080 IDH1KD tx | IL1B secr inh | DT40 TDP1 CPT | ELG1 DNA repair | TDP1 cell noCPT
CCN1C=CC(=C2C(=O)c3ccccc3C2=O)C=C1 | 10µM* | 11µM* | ? | 16µM* | ? | 15µM*
COc1ccc(C2CC(c3ccccc3)=NN2C(=O)COC(=O)C2CC2)cc1 (stereo unspecified) | 1% | 11% | -14 | -6% | -20% | ?
COC(=O)c1ccc(NC(=O)CSc2nncn2-c2ccccn2)cc1 | 6% | 13% | 23 | 3% | 6% | 2%
COc1ccc(-c2nc(CSCC(=O)N3CCN(c4cc(Cl)ccc4C)CC3)c(C)o2)cc1 | · | · | · | 13µM* | · | 16µM*
CCNC(=O)N1C(=O)C2(OCCO2)c2cc(Br)ccc21 | 13% | 16% | 7 | -14% | 13% | -18%
CCOC(=O)Cc1csc(NC(=O)CS(=O)(=O)Cc2ccccc2)n1 | 19% | 16% | -9 | -22% | -3% | ?
CCOC(=O)C(CC)c1cc2n(c(=O)c1C#N)CCC21OCCO1 (stereo unspecified) | 20% | 10% | 23 | -15% | · | -13%
CCCSCCCNC(=O)C1CCN(c2nc3ccccc3nc2C(F)(F)F)CC1 | · | · | · | 21µM* | · | 16µM*
O=C(Nc1cc(Br)c(O)c(Br)c1)c1cccc(NC(=O)c2ccco2)c1 | -1% | 1% | 2 | -27% | -19% | -26%
Cc1nc2sccn2c1CN1CCOc2ccc(CN3C[C@@H](C)O[C@@H](C)C3)cc2C1 | · | · | · | 10µM* | · | 8.2µM*
COc1ccc(C(=O)c2ccccc2C(=O)c2ccccc2)cc1 | 1% | 4% | -5 | ? | · | 16µM*
O=C1NC(=O)C2(C=C(c3ccccc3)C(O)(c3ccccc3)C2)N1 (stereo unspecified) | 8% | -3% | 9 | -9% | · | -15%
Cc1ccc(CN2CC(N3CCN(C)CC3)CS2(=O)=O)cc1 (stereo unspecified) | 21% | 1% | -1 | -1% | · | 6%
CC(C)Oc1ccc(F)cc1-c1cc(C(=O)Nc2ccccc2)[nH]n1 | 5% | 25% | -69* | ? | · | ?
COc1ccc(OCC(O)CN2C(=O)c3ccccc3S2(=O)=O)cc1 (stereo unspecified) | 13% | 0% | 5 | -17% | 11% | ?
Cc1ccc(NC(=O)N2CCc3c([nH]c4ccccc34)C2c2ccccc2F)c(Cl)c1 (stereo unspecified) | · | · | · | ? | · | 23µM*
CCCCCCn1cnc2c(oc3nc4c(cc32)CCCC4)c1=O | -3% | 2% | -29 | 23µM* | ? | -29%
Cc1ccc(-c2cnc(-c3ccccc3C(=O)O)o2)cc1 | 8% | 14% | -6 | 15% | ? | -7%
O=C1C(Cc2ccc(Br)cc2)SC(=Nc2ccccc2)N1c1ccccc1 (stereo unspecified) | 0% | -23% | 0 | -6% | -11% | -29%
CN(C)NC(=S)Nc1cccc(C(F)(F)F)c1 | 12% | 3% | · | 16% | 10% | -4%
Cc1ccc(-c2ccc(C(=O)Nc3cccc(F)c3)o2)c2ccccc12 | 0% | -6% | -5 | ? | ? | 21µM*
CCOC(=O)c1noc2nc(C)n(CC(=O)Nc3cc(Cl)ccc3OC)c(=O)c12 | · | · | · | 22% | · | -16%
C#CCOc1ccccc1CNC1CCN(Cc2ccccc2)CC1 | -6% | 0% | -3 | ? | -12% | 21µM*
CCn1c(CC2C(=O)N(C)c3ccc(Br)cc32)nc2ccccc2c1=O (stereo unspecified) | · | · | · | 5.2µM* | · | 1.5µM*
O=C(Nc1ccccc1C(=O)NCc1ccccc1)c1ccccc1Br | 0% | 7% | -4 | 23µM* | ? | ?
SMILES | HT1080NT lethal | HT1080 IDH1KD tx | IL1B secr inh | DT40 TDP1 CPT | ELG1 DNA repair | TDP1 cell noCPT
Cc1ccc(O)c(N=Nc2ccccc2)n1 | ? | -7% | -25 | 2.9µM* | · | 16µM*
COc1ccc(S(=O)(=O)N(C)c2ccc(C(=O)NC3CC3)cc2)cc1 | 1% | -3% | -7 | -12% | 3% | -14%
CCCC(=O)NC(c1ccco1)c1cc(Cl)c2cccnc2c1O (stereo unspecified) | ? | 10µM* | 72 | 3.7µM* | ? | 4.6µM*
COc1ccccc1/C=C/CN1CCCC(CO)(Cc2cccc(Cl)c2)C1 (stereo unspecified) | 26µM* | 16µM* | -70* | ? | 7% | 23µM*
Cn1cnc(S(=O)(=O)N2CCCCC2c2cc(C(=O)Nc3ccccc3Cl)no2)c1 (stereo unspecified) | 1% | -1% | 24 | -18% | · | -17%
O=C(NCCc1c[nH]c2ccccc12)c1cc(S(=O)(=O)N2CCCCC2)ccc1N1CCOCC1 | -10% | -7% | 0 | ? | ? | 13µM*
c1csc(CNc2ncnc3sccc23)c1 | -9% | 26µM* | -8 | 5.2µM* | · | 5.2µM*
CC(=O)Nc1ccc(Sc2ncccc2C(=O)Nc2ccc(OC(F)(F)F)cc2)cn1 | -10% | -2% | 17 | 6.5µM* | 18% | 5.2µM*
Nc1ccc(-c2nc3cc(N)ccc3o2)cc1 | -7% | -3% | -54* | -7% | ? | 1%
CC(=O)Nc1ccccc1OCC(=O)N(Cc1ccccc1)C(C)C | -3% | -15% | 41 | 16µM* | ? | 13µM*
COc1ccc(-c2cnc3c(NC=O)cc(-c4ccccc4)cn23)cc1OC | ? | ? | -14 | 0.92µM* | · | 0.92µM*
COc1ccc(CCNC(=O)COc2coc(CN3c4ccccc4CC3C)cc2=O)cc1OC (stereo unspecified) | 0% | 0% | -11 | ? | ? | 16µM*
O=C1C(O)=C(O)C(=O)C(O)=C1O | · | · | · | -6% | · | -17%
CC(=O)NNC(=O)c1cc2c3ccccc3n(C)c2s1 | -5% | -1% | 10 | 5% | 1% | -2%
COc1cc2c(=O)c(C(=O)c3ccc(C)c(C)c3)cn(Cc3ccccc3F)c2cc1OC | · | · | · | 18µM* | · | 16µM*
CCSc1ccc2cc(OC)ccc2[n+]1CC | 14% | 6% | 0 | 5.8µM* | ? | 7.3µM*

High-throughput results (PubChem)
